Median seed-adjusted z-score data for 109 sequences are collected here from PubChem BioAssay AID1347426 (Functional Genomics Laboratory (NCATS/FGL), 2020).

About 1,400 (4.5%) of roughly 31,000 sequences were called active.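 How the source made its calls: active means median seed-adjusted z-score above 1 or below -1; inactive means the rest.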 Only a selection was taken, and actives are over-represented in it overall.

This assay is described as follows: Novel Modifiers of Survival Motor Neuron (SMN) Protein: Gene Identification via Genome-wide siRNA Screen.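 Further: luminescence tracks full-length SMN protein made from the SMN2 reporter.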 Particulars: HEK293T SMN2-luciferase reporter, siRNA knockdown, 72 h; actives lie on both sides. The gist of the method:
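Steps: spot 1 pmol siRNA, add Lipofectamine RNAiMax in serum-free DMEM, seed HEK293T SMN2–luciferase reporter cells; incubate 72 h at 37 °C; add ONE-Glo; normalize luminescence to control siRNA, log10, MAD. Candidates: |MAD| > 1.0.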
In general terms: A reporter such as luciferase makes a cellular process visible.
On to CGGUUGUUAUGACAAUGGATT against FN1, for which the median seed-adjusted z-score was -0.312 (inactive).
Take GGAGGCUAAUGGUUGCUUUTT against ARPC1B: the median seed-adjusted z-score is 0 (inactive).
As for GCUGUAACCUCUUCAUCUATT against BRUNOL6, the figure is -0.542 (inactive); as for CAGUCUGCCGAAGAAGUAATT against CDC2L1, -1.14 (active); as for GAAGCUACAGAAUCUGGAATT against ARFGAP2, 0.0672 (inactive).
As for CCCUGAUCCUAUAGCUAUUTT against ART4, the median seed-adjusted z-score was -0.0808 (inactive).
As for GGACUAUGCAAAGAAUCUATT against RPS6KB1, the figure is 1.4 (active); as for GGACCGGAGCAGUAUAGAATT against TRIM37, -0.108 (inactive); as for GAGGUAAUCUGGGUGCACATT against PARK7, -0.357 (inactive).
Regarding GGAUAUCAAUCGAGUACAATT against PIK3R3, the median seed-adjusted z-score was -1.88 (active).
As for GGUCUACUUCUACUACAAUTT against UTY, the figure is -0.538 (inactive).
Consider GAGGUGAUCUUAGACCUGATT against QSOX2, for which the median seed-adjusted z-score was 0.498 (inactive).
The result for GCAGUUCACCCAUCCAGUATT against THY1 reads -1.1 (active).
Turning to GGAGGUCACUUGUGAAUCATT against GLS2, the median seed-adjusted z-score is -0.793 (inactive).
The result for GGAUGUAUUGUCGCCUGUATT against RENBP reads 0.587 (inactive); that for CUACCGAUGCUGAAAGACATT against PGM3, -0.527 (inactive); that for CGGGUAUGUUGAUAGCAUATT against FAM12B, 0.312 (inactive).
In the case of CAAGGUGUUUUACCUGAAATT against YWHAH, the median seed-adjusted z-score was -0.125 (inactive).
The result for CUACCAUGGUGUACCAACATT against QRICH1 reads -1.04 (active).
As for GAGAAGGCCUAUUCAGACATT against ZBTB7C, the figure is 0.447 (inactive); as for GCAAGAGAAUUAGAUCAGATT against SLC16A12, 0.0219 (inactive).
The result for GGGUUAAUGUUGAGGAAUUTT against NME7 reads -0.331 (inactive); that for CUAAAAGACCGAACAAUAATT against HNRPUL1, -0.047 (inactive).
As for CUGUUUAGCUUCAUGCAAATT against ARID3C, the median seed-adjusted z-score was -1.32 (active).
As to GACUCUCUGAGGUAGAAAATT against EPN3, the median seed-adjusted z-score was 0.184 (inactive).
On to GCAUUAACCCAAUUGCUCUTT against EDNRB, for which the median seed-adjusted z-score was 0.119 (inactive).
The result for GAAUUGCUCCUAAUGUCAATT against MYB reads 0.307 (inactive).
As for “CCAUCUAGCUUAUCGAUAUTT against DYRK3”, the figure is 0.358 (inactive); as for CAACGGCAGGAAAUUCUAATT against KLRA1, 0.918 (inactive); as for GUUCCGAAGUGGUCUCAUUTT against MINPP1, -0.0107 (inactive).
As to GGAACUACCAUGCAGGCUATT against ATP6V0B, the median seed-adjusted z-score was 0 (inactive).
As for GAGUGAUCAGAGACCGAAATT against IARS, the figure is -0.198 (inactive); as for GGCAAGUGCUUCACUCAAATT against ZNF665, 1.13 (active); as for GCGCAAUAAUGAACGGCAATT against GALNT14, 0 (inactive).
The result for AGACGAUCCGGGUAAAGUUTT against LSM7 reads -0.45 (inactive); that for GGCUUUGAGCAUAAGAUCATT against MAP3K10, 0.201 (inactive); that for GCACAACUGUAGAGACAGATT against CIDEC, 0.189 (inactive).
As for CCGUGGUUACAGAAACGUATT against ABHD3, the figure is -0.126 (inactive); as for CGUGUACCCGUUUGACUUUTT against SGSH, 0.383 (inactive); as for CAAAUUUCCUGUUAAUCGATT against APPL1, 0 (inactive).
As to GGGACUUCAUGUUCGAGCATT against DNAI2, the median seed-adjusted z-score is 0.12 (inactive).
As for CCCUGGAUGUCCUAUCUGATT against SLC2A1, the figure is -0.349 (inactive); as for CCUGGAUACCCUAAGCAAATT against PSMD2, -1.44 (active).
As for GGAGAAAUCAGCUACAGGATT against SRD5A2, the figure is 0.185 (inactive); as for CCUUCAAGGUCAACGUGUATT against KCNH3, -0.509 (inactive); as for GGUUGCUAUCAAUACCCUUTT against SLC22A18, -0.654 (inactive).
The result for CGGCAAUCCUUACGGCUAATT against DSG4 reads -0.0211 (inactive); that for GAUAAUGGAAGGUGAAUUUTT against PMS2L3, 0.175 (inactive).
Turning to GUUCUUGUCUAAGACAUGATT against ZNF799, the median seed-adjusted z-score is -1.02 (active).
The result for CAGCAUACUUUAUCGCCUUTT against DICER1 reads 0.101 (inactive); that for CCGGAAAUUUGGGACGCAATT against DHX58, -0.302 (inactive).
As for GAAACAAAGUCUUAAUAUUTT against ATP1A4, the figure is 0.116 (inactive); as for GAUUUGGUUUCGUAACUUUTT against A2BP1, 1.17 (active); as for GCCACGAAAAUCAAUGAGATT against EDF1, 0.0783 (inactive).
GGACAAUCUUAUUCCUAUUTT against CFHR4: the median seed-adjusted z-score was -0.0972 (inactive).
For the sequence AGCCUUUAGUGUCCGUUCATT against ZNF347, the median seed-adjusted z-score is 0 (inactive).
The result for GGAGGCACCUCUCAAGAUATT against THRAP3 reads -0.852 (inactive).
CCUCGGAAGAGAUCACUAUTT against POU2F1: the median seed-adjusted z-score is 0.317 (inactive).
As for GCAAGGUUUAAUGAACAAATT against GTF2E1, the figure is 1.76 (active); as for CCAACUGUGUGGCAGAACGTT against FKBP9L, 0.666 (inactive).
The result for CGUGGAAGGUGAGUAAUAATT against ZBTB40 reads 0.187 (inactive); that for CCUCCGGAGAGAAAAAUGATT against NXF2, -0.0513 (inactive); that for CAACGAUAUUUGGAUAUCUTT against DPP8, -0.0209 (inactive).
As for AGCUCAACGUGCUGGAUUATT against PIP5KL1, the figure is -0.819 (inactive); as for GGUACUUCGUGAUCCGCAUTT against NECAP2, -0.539 (inactive).
For GUCUUGACCUUGAACGCAATT against VIM, the median seed-adjusted z-score was 0.431 (inactive).
As for AGUACGGACAGAUCUCUGATT against CIRBP, the figure is -0.701 (inactive); as for GAUUUUAUCUCAGUACAUUTT against UCK2, -1.51 (active); as for GAACAUAUGUGAUGACCGUTT against CDH2, -0.235 (inactive).
The result for CCCACCAAAUUGCACAAUATT against KLF13 reads -0.501 (inactive).
Consider GAGUACAUGUACUACCUGATT against RFX1, for which the median seed-adjusted z-score was 0.818 (inactive).
As for GACUACGACUGGUUCUUCATT against CSGLCA-T, the figure is 0.146 (inactive); as for AGACCUCCUACGACAUUAATT against BOC, -0.0192 (inactive).
CAAUUACGAAUAGAAUUGATT against WEE1: the median seed-adjusted z-score is -4.05 (active).
As for GCAUCUCUUCUAUGCCGAATT against MATN2, the figure is 0.275 (inactive).
As to GCCUCACCUCAAUUGCAAATT against ANP32D, the median seed-adjusted z-score is -0.714 (inactive).
Regarding GCAAGACAAGUGUCGGGAATT against HSPA6, the median seed-adjusted z-score was 0.364 (inactive).
For GUAACAACAUCAUCCUAGATT against HSPG2, the median seed-adjusted z-score was 0.478 (inactive).
As to CAGUAGCAGUGGAAUGGGATT against RBMX, the median seed-adjusted z-score is 0.0941 (inactive).
The result for GCAGAUACAUUGAUCGCAUTT against PRPF8 reads -1.54 (active).
Take CAGUUACUCUGGGAGUAUATT against PRPF3: the median seed-adjusted z-score is -0.289 (inactive).
Regarding GAAGUUCUCUUUACAACCATT against RFX2, the median seed-adjusted z-score is 0.271 (inactive).
As for GAAUGGUCGUGGAUUCACATT against MAPKAPK5, the figure is 0.489 (inactive).
As for CGGUCUACAGCAUCGAGUATT against IL22RA1, the figure is -1.14 (active).
The result for GGAACAAGAGUGGACGGAATT against PIAS3 reads -0.216 (inactive); that for GAUUAUUGAGCAUAAGAUUTT against ZNF277, -0.0374 (inactive); that for GCUUUGCAGUGAAUAUCGATT against SPINK5, 0.26 (inactive).
As for CGAACGAGCUAUCACAGAATT against TFB1M, the median seed-adjusted z-score was 0.172 (inactive).
The result for GAAACUUUCAUUACGUAUATT against SNX7 reads 0.146 (inactive).
As for CCAAAGAUGUUUCAUCUGATT against PCDHGA7, the figure is 0.705 (inactive); as for CGAUGCCUGUUAUAAAUUATT against RCAN3, 0.544 (inactive); as for GAACCUCUAUUGUGGACAATT against TMEM1, -0.191 (inactive).
As for UGGAAUACAUGGAUCAGAATT against HEPACAM, the figure is -0.063 (inactive); as for CCAGCUCUGGAAUUAGAUATT against NRBP1, -1.13 (active).
In the case of GCAGAGUCACUUUGACAAUTT against CHRNG, the median seed-adjusted z-score was 0.221 (inactive).
As for CUCCCUCACCAAAACAAAATT against DUSP26, the figure is 0.204 (inactive).
The result for CGAACGAAGAAGAGCCGAATT against NFATC2 reads 0.183 (inactive); that for CGACUUGCUAAGCUACAUATT against MAOA, 0.665 (inactive); that for CUAUCAUGGAAGAUGCUGATT against B3GNT4, 0.124 (inactive).
As for GGGAAGGCAAUAAAACUUATT against TAAR9, the figure is -1.07 (active).
Turning to GAAUCCGGAUGAGUACUAUTT against PHF17, the median seed-adjusted z-score is 1.01 (active).
In the case of AGACAGCUGCGAAUCUGGATT against MEFV, the median seed-adjusted z-score was 0 (inactive).
For the sequence GCAAAUGGGAGGUUGGAAATT against ZIK1, the median seed-adjusted z-score was -0.0627 (inactive).
For the sequence GUCUUAGAAUGUGAACGUATT against CCNL1, the median seed-adjusted z-score was -1.26 (active).
The result for GGCUUCUUCUAUUCAAUUUTT against BCL6B reads 0 (inactive); that for GGAACAUUCCGACCUACAATT against PTDSS2, 0.0941 (inactive); that for GGCUGAGAUGCGUCGUAAATT against ARCN1, -1.25 (active).
Turning to CAACCUUUCACUGCAAUGATT against NAT8, the median seed-adjusted z-score is -0.228 (inactive).
The result for CCAUCUCCUCUGAAACGUATT against RREB1 reads -0.414 (inactive).
